RGS8-Gao reg – RGS8-Galphao binding modulators, primary screen, biochemical, multiplexed bead flow cytometry. Guanine nucleotide-binding protein G(o) subunit alpha (Homo sapiens), P09471. actives lie on both sides. response (percent of control binding), % at 10 µM. 220,000 compounds, 0.34% hits. AID 1423, 2008; in the data active means response below about 60% or above about 140%; inactive means in between;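 further: Galphao activated as the GDP aluminium fluoride complex binding bead-coupled RGS8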
RGS4-Gao reg – modulators of RGS4 binding to Galphao, primary screen, biochemical, multiplexed bead flow cytometry; Guanine nucleotide-binding protein G(o) subunit alpha (Homo sapiens), P09471; 220,000 compounds, 0.33% hits; binding response (% of control), % at 10 µM; actives lie on both sides; in the data active means binding response below about 49% or above about 150%; inactive means in between;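 further: fluorescent Galphao activated with aluminum fluoride binding bead-coupled RGS4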
RGS7-Gao – RGS7-Galphao binding modulators, primary screen, biochemical, multiplexed bead flow cytometry; Guanine nucleotide-binding protein G(o) subunit alpha (Homo sapiens), P09471; actives lie on both sides; binding response (% of control), % at 10 µM; 220,000 compounds, 0.35% hits; AID 1439, 2008; in the data active means binding response below about 49% or above about 150%;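 further: fluorescent Galphao held in activated GDP-AlF4 state binding bead-coupled RGS7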
RGS16-Gao – modulators of RGS16 binding to Galphao, primary screen, biochemical, human proteins, multiplexed bead flow cytometry; bead-based flow cytometry RGS16-Galphao binding, fluorescence; actives lie on both sides; binding response (% of control), % at 10 µM; 220,000 compounds, 0.38% hits; Regulator of G-protein signaling 16 (Homo sapiens) + Guanine nucleotide-binding protein …;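 further: Galphao activated by GDP with aluminum fluoride before binding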
Target sequence (O15492 whole entry, looked up): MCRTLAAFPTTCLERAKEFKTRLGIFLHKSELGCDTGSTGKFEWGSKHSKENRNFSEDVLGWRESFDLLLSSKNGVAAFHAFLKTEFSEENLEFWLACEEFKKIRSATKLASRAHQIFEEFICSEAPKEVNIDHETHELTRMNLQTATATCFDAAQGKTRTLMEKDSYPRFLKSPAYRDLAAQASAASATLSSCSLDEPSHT
Target sequence (P09471 whole entry, looked up): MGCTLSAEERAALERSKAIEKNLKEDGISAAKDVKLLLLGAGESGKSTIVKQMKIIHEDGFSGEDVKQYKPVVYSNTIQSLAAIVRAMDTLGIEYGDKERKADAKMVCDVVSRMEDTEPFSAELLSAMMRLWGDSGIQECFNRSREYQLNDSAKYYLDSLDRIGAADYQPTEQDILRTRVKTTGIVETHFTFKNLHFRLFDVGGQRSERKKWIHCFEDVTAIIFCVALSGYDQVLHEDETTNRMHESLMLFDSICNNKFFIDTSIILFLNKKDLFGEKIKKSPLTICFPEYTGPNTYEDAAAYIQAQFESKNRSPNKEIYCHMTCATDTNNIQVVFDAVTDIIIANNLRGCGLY
GSH fluor – compound fluorescence on glutathione beads, profiling panel, artefact control, biophysical, 488/530 nm, flow cytometry; AID 1776, 2009; GSH beads flow cytometry, compound fluorescence 488/530 nm; stronger effect = higher value; fluorescence (KMESF) at 10 µM; 190,000 compounds, 0.25% hits; in the data active means fluorescence above about 89;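 further: glutathione beads carrying GST-tagged Bcl family fusion proteins plus one bare bead set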
Avidin fluor – green autofluorescence of compounds with avidin beads – biophysical, 488/530 nm, flow cytometry, artefact control, profiling panel. fluorescence (KMESF) at 10 µM. 220,000 compounds, 0.38% hits. compound fluorescence 488/530 nm; stronger effect = higher value; in the data active means fluorescence above about 47
RGS-Gao – modulators of RGS–Galpha-o binding, primary screen, biochemical, multiplexed beads, flow cytometry, RGS4/7/8/16/19 | RGS4–Galpha-o binding response, % at 10 µM | 1,600 compounds, 99% hits | multiplexed bead flow cytometry | shares compounds with RGS16-Gao;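 further: fluorescently labeled Galpha-o bound to GDP with aluminium fluoride binding biotinylated RGS beads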
Biotin-avidin – disruption of biotin probe capture by avidin, counter-screen for RGS protein interaction modulators, biochemical, flow cytometry, bead-based; inhibition, % at 10 µM; streptavidin beads, fluorescein-biotin binding; shares compounds with RGS16-Gao; 1,700 tested, under 10 active; AID 1783, 2009;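 active means inhibition above 50%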;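 further: median green fluorescence of gated singlet beads compared with DMSO control wells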
RGS8-Gao single – RGS8-Galphao binding modulators, confirmation, biochemical, multiplexed bead flow cytometry, single concentration. bead-based flow cytometry RGS8-Galphao binding, fluorescence; actives lie on both sides. shares compounds with RGS16-Gao. binding response (% of control), % at 10 µM. 1,700 compounds, 3% hits; in the data active means binding response below about 72% or above about 130%; inactive means in between;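 further: Galphao activated as GDP AlF4 complex before binding bead RGS8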
RGS7-Gao single – RGS7-Galphao binding modulators, confirmation, biochemical, multiplexed bead flow cytometry, single concentration | shares compounds with RGS16-Gao | bead-based flow cytometry RGS7-Galphao binding; actives lie on both sides | response (percent of control binding), % at 10 µM | 1,700 compounds, 7.8% hits; in the data active means response below about 75% or above about 130%; inactive means in between;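 further: fluorescent Galphao activated with GDP and aluminum fluoride binding bead-coupled RGS7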
RGS16-Gao single – modulators of RGS16-Galphao protein binding, confirmation, biochemical, single concentration, multiplexed bead flow cytometry; response (% of control binding), % at 10 µM; shares compounds with RGS16-Gao; bead-based flow cytometry; actives lie on both sides; 1,700 compounds, 4% hits; in the data active means response below about 74% or above about 130%; inactive means in between;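 further: Galphao activated as the GDP aluminium fluoride complex binding bead-coupled RGS16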
RGS4-Gao single – modulators of RGS4-Galphao protein binding, confirmation, biochemical, single concentration, multiplexed bead flow cytometry | shares compounds with RGS16-Gao | actives lie on both sides | binding response (% of control), % at 10 µM | 1,700 compounds, 4% hits | AID 1840, 2009; in the data active means binding response below about 74% or above about 130%; inactive means in between
RGS19-Gao conf – regulators of RGS19-Galphao binding, confirmation, biochemical, single point, multiplexed bead flow cytometry; shares compounds with RGS16-Gao; bead-based flow cytometry RGS19-Galphao binding; actives lie on both sides; response (percent of control binding), % at 10 µM; 1,700 compounds, 5% hits; AID 1841, 2009; in the data active means response below about 50% or above about 160%; inactive means in between
Numbers stand for hits; i = inactive; ? = inconclusive; nt = no result given; [ ] = dose if it differs, or a comment. An excerpt weighted towards active compounds, which were near 1.2% of everything screened. Unless noted, how the calls were made is not given here.

SMILES	RGS8-Gao reg	RGS4-Gao reg	RGS7-Gao	RGS16-Gao	GSH fluor	Avidin fluor	Biotin-avidin	RGS8-Gao single	RGS7-Gao single	RGS16-Gao single	RGS4-Gao single	RGS19-Gao conf	others
O=C(Nc1ccccc1C(=O)OCC(=O)c1c[nH]c2ccccc12)c1ccco1	i	i	i	i	i	i	nt	nt	nt	nt	nt	nt
CCOc1cccc2cc(C(N)=O)c(=N)oc12	i	i	?	i	nt	i	nt	nt	nt	nt	nt	nt
Cc1ccc(-n2c(C)cc(C(=O)COc3c(CO)cc(F)cc3CO)c2C)cc1C	153[activator]	i	i	i	i	i	i	i	i	i	i	i	RGS-Gao=116
C#CCNC(=O)C1=C[C@@H](C2CC2)[C@H](CCCO)[C@@H](OCC)O1	8.9	4.8	-5.5	0.9	i	i	i	i	i	i	i	i
Nc1[nH]ncc1-c1ccccc1	i	i	i	i	i	i	nt	nt	nt	nt	nt	nt
CCn1cc(C(=O)O)c(=O)c2cc(F)c(N3CCN(C(=S)NC(=O)c4ccccc4)CC3)cc21	i	i	?	i	nt	i	nt	nt	nt	nt	nt	nt
CS(=O)(=O)N1N=C(c2cccs2)CC1c1ccco1 (stereo not given)	i	i	i	i	i	i	nt	nt	nt	nt	nt	nt
CC(C)CCNC(=O)c1ccc(Cl)c(NC(=O)c2ccccc2F)c1	i	i	i	i	i	i	nt	nt	nt	nt	nt	nt
Cn1c(CSCc2ccc(Cl)cc2)nnc1SCC(=O)Nc1nccs1	i	i	i	i	i	i	nt	nt	nt	nt	nt	nt
CCOC(=O)C1CCCN(c2c(N3CCN(C)CC3)c(=O)c2=O)C1 (stereo not given)	i	i	i	i	i	i	nt	nt	nt	nt	nt	nt
O=C(O)C[C@@H]1C(=O)O[C@@H]2C(COC(=O)c3cc(O)c(O)c(O)c3)O[C@@H](OC(=O)c3cc(O)c(O)c(O)c3)[C@@H](OC(=O)c3cc(O)c(O)c4c3[C@H]1[C@H](O)C(=O)O4)[C@H]2OC(=O)c1cc(O)c(O)c(O)c1 (stereo not given in full)	38.1	2.5	?	i	nt	i	i	39.0	-11.7	38.6	-0.5	41.7
O=C1C(=Cc2ccc(Br)o2)C(=O)c2ccccc21	32	i	1.6	8.3	i	i	nt	nt	nt	nt	nt	nt	RGS-Gao=53
COc1cc(C(=O)N2CCC(O)(c3ccccc3)CC2)cc(OC)c1OC	nt	nt	nt	nt	i	nt	i	i	i	i	i	i

Screening results: PubChem BioAssay, NMMLSC
